Source: PubChem
Only a selection was taken, and hits are over-represented in it overall.
KDM5B inhibitor: KDM5B demethylase inhibition; Q9UGL1; KDM5B demethylase, FDH-coupled NADH fluorescence (FDH is formaldehyde dehydrogenase); Potency, µM (series often up to 57.7 µM), hits mostly inhibitors; 2.6% of 220,000 active; AID 1347165; active = well fitted inhibition curve with a large enough effect; also: nearly all actives have a fitted effect of over 70% in size
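Measured: NADH fluorescence change, 30 min, RT. System: KDM5BΔAP 200 nM final, H3K4me3 peptide, α-KG, Fe(II), ascorbate, NAD⁺ plus FDH, pH 7.5 HEPES. Compounds: titrated, 10 min pre-incubation with enzyme.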
Large screens that a line does not name were inactive.

Cc1cc(C(=O)NCc2ccc(F)cc2)n(-c2ccccc2)n1	none
COCC(=O)Nc1ccc2ncnc(N3CCCCC3)c2c1	none
Cc1ccccc1OCc1nnc(SCc2ccc(Cl)c(Cl)c2)n1C	none
CN(c1cc(=O)c2ccnc(-c3cncnc3)c2o1)C1CCOCC1	none
COCc1ccc(CNC(=O)c2cccc(C#N)c2)cc1	none
Nc1nc2c(s1)C(c1cccc(F)c1F)CC(=O)N2 (stereo not drawn)	KDM5B inhibitor 22µM
N#Cc1ccc(NC(=O)Cn2c(=O)c3c(ncn3Cc3ccccc3)n(Cc3ccccc3)c2=O)cc1	none
COc1ccccc1CNC(=O)c1c(C)sc2ccn(Cc3ccc(F)cc3)c(=O)c12	none
COc1cc(CCC(=O)Nc2ccc3oc(-c4ccc(C(C)C)cc4)cc(=O)c3c2)on1	none
O=C(NCCc1ccccc1)c1cc(-c2ccccn2)nc2ccccc12	none
O=C(c1ccncc1)N1CCC2(CC1)CC(N(Cc1ccc(F)cc1)C1CC1)CCO2 (stereo not drawn)	KDM5B inhibitor 32µM
Cc1cn2nc(C(=O)Nc3ccc(Cl)cc3C)cc2c(N(C)Cc2ccccc2)n1	none
COC(=O)N1CCCN(c2nc3ncccc3o2)CC1	KDM5B inhibitor 25µM
COC(=O)CNC(=O)c1nc(-c2cc(Cl)cc(Cl)c2)c2ccccn12	KDM5B inhibitor 25.1µM
CC(=O)N1CCC(N2CCC[C@H]2c2nc(-c3ccc(-n4ccnc4)nc3)no2)CC1	none
COc1ccc(CN2CCC3(Cc4ccccc4CNC3=O)C2)cn1 (stereo not drawn)	none
O=C(CCC1CCCC1)N1CCCCCC1c1nc(-c2ccncc2)no1 (stereo not drawn)	none
CC(C)CCNC(=O)c1cccc(C#N)c1	none
COc1nc2nc(CCc3ccccc3)n(C)c2cc1-c1cccc(NC(C)=O)c1	KDM5B inhibitor 35µM
CNC(=O)c1cccc(-c2cnc(Nc3cccc(C(F)(F)F)c3)c3c2CCO3)c1	KDM5B inhibitor 13µM
COc1cccc(CN2Cc3nc(-c4ccc(F)cc4)ccc3OCC2=O)c1	none
Cc1cccc(-c2cnc3[nH]cc(CC(N)=O)c3c2)c1	KDM5B inhibitor 32µM
O=C1CSc2ccc(C(=O)NCCc3cccnc3)cc2N1	none
CCCc1ccc(C(=O)/C(C#N)=C\c2cn[nH]c2C(C)(C)C)cc1	none
CC(C)c1nc2c(c(-c3ccc(O)cc3)n1)CN([S+](=O)([O-])c1ccccc1)CC2	none
CC(C)CNC(=O)N1CCC(N2C(=O)C(OCC3CC3)C23CCCCC3)CC1 (stereo not drawn)	none
Cc1nn(C)c(C)c1CC(=O)NCc1cccnc1N1CCOCC1	none
COc1ncccc1-c1cc(C(=O)NCc2c(C)cc(C)[nH]c2=O)c2c(c1)N(C)CCO2	KDM5B inhibitor 35.5µM
COc1ccc(C2Cn3nnc(C(=O)N4CCC(C(=O)NCC5CC5)CC4)c3CO2)cc1 (stereo not drawn)	none
COc1ccc(CNC(=O)c2nc(-c3cccc4[nH]ccc34)no2)cc1OC	none
Cc1ccc(NC(=O)c2nn(Cc3ccccc3)c(=O)c3ccccc23)c(Cl)c1	none
COCCNC(=O)c1ccc2c(c1)N(C)C(CC(=O)N1CCNC(=O)C1)CO2 (stereo not drawn)	KDM5B inhibitor 28µM
COCCn1c(CO)nnc1C1CC(NC(=O)c2ccc(F)cc2F)C1 (stereo not drawn)	none
COC1CCC12CCN(C(=O)c1cnccn1)CC2 (stereo not drawn)	none
Cc1cccc(C)c1OCC(=O)Nc1ccc(C(=O)Nc2ccccc2C(=O)O)cc1	none
CC1(C)[C@H]2CC[C@@H](CNC(=O)c3cccc4[nH]ccc34)[C@@H]1C2	KDM5B inhibitor 32µM
Cc1cc(C)n(CCC(=O)N[C@@H]2CCOC[C@H]2OCC2CCC2)c(=O)n1	none
CC(NC(=O)CSc1nnc(N2CCOCC2)n1-c1ccccc1)c1cc2ccccc2o1 (stereo not drawn)	none
Cc1cc(C)n(CCNC(=O)c2ccc3c(c2)[nH]c(=O)n3C2CCC(O)CC2)n1 (stereo not drawn)	none
O=C(c1[nH]nc2c1CCc1ccccc1-2)N1CCC(c2noc(-c3ccncc3)n2)C1 (stereo not drawn)	none
Cc1cc(C(=O)N2CCCCCC2)sc1C	none
CCc1cccc(NC(=O)N2CCC(OC3CCN(Cc4ccccc4)CC3)CC2)c1	none
CC(C)NC(=O)C1c2ccccc2C(=O)N(Cc2ccco2)C12CCCC2 (stereo not drawn)	none
O=C(COc1cccc(F)c1)c1ccc2c(c1)N(CC(=O)N1CCOCC1)C(=O)CO2	none
O=Cc1ccc(-c2ccc(C(=O)O)cn2)cc1	KDM5B inhibitor 22.4µM
CC(C)(C)NC(=O)NC(=O)CSc1nnc(-c2c[nH]c3ccccc23)o1	none
CN(C)S(=O)(=O)c1cccc(C(=O)OCC(=O)Nc2cc(C(F)(F)F)cc(C(F)(F)F)c2)c1	none
O=C1Nc2ccc(-c3ccco3)cc2C(=O)N2CCN(C(=O)NC3CCCCC3)C[C@H]12	KDM5B inhibitor 28.2µM
O=C(NCc1cccs1)c1nc(-c2ccsc2)c2ccccn12	KDM5B inhibitor 40µM
Cc1[nH]c(SCC(=O)NCC2(c3ccccc3)CC2)nc1Cc1ccccc1	none
CC(C)C(Sc1nnc(-c2ccccc2)o1)C(=O)NCc1cccnc1 (stereo not drawn)	none
CN(CC(=O)Nc1ccc(Cl)cc1C(F)(F)F)C1CCc2ccccc21 (stereo not drawn)	none
CC(=O)N1CCC(N2C[C@@H](F)[C@@H](OCc3nc4ccccc4[nH]3)C2)CC1	none
COc1cc(NC(=O)NCCn2c(C(F)(F)F)nc3ccccc32)cc(OC)c1	none
COc1ccccc1OC(C)C(=O)c1ccc(Cl)cc1 (stereo not drawn)	none
CC(C)C[C@@H](NC(=O)[C@@]1(O)C[C@@H](O)[C@H](O)[C@@H](NC(=O)c2ccc(F)c(Cl)c2)C1)C(N)=O	none
